In general, AC50 refers to the concentration giving half of the maximal activity seen.

The record followed here is PubChem BioAssay (EPA / NIEHS).

The target in experiment [1] is Bile acid receptor (Homo sapiens) (UniProt Q96RI1). Kind of experiment: ATG_IR1_CIS: Attagene CIS-FACTORIAL HepG2 Assay for human Nuclear Receptor Subfamily 1 Group H Member 4 (NR1H4), IR1 submotif (AID 2282946). Conditions: IR1 reporter transcription, actives raise or lower the signal. An outline of the steps:
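Readout: reporter transcript levels by RT-PCR with fluorescent capillary electrophoresis, from HepG2 cells transiently transfected with multiplexed cis-regulated reporters and dosed 24 h. Gain- or loss-of-signal fitted versus DMSO negative control.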

Experiment [2] in a line: ATG_GRE_CIS: Attagene CIS-FACTORIAL HepG2 Assay for human Glucocorticoid Response Elements (GRE) (AID 2282947). As to conditions: HepG2 GRE cis-reporter, Attagene multiplex mRNA; actives raise or lower the signal. The procedure, abridged:
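Cells (HepG2) bearing transfected cis-promoter reporter transcription units were treated with chemical for 24 hours. Reporter mRNA was measured via RT-PCR with capillary electrophoresis, and activity was fitted in both directions relative to DMSO.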

A short description of experiment [3]: ATG_ISRE_CIS: Attagene CIS-FACTORIAL HepG2 Assay for human Interferon Regulatory Factor 1 (IRF1) binding to an Interferon-Stimulated Response Element (ISRE) (AID 2282948). Conditions: HepG2 ISRE cis-reporter (Attagene), mRNA transcription readout; actives raise or lower the signal. The procedure, abridged:
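Multiplexed mRNA reporter readout in human liver HepG2 cells: cis-element-driven reporters transfected, compound added for 24 h, transcripts amplified, fluorescently labelled and sized by capillary electrophoresis; curve fitting bidirectional against DMSO.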

Experiment [4] in a line: ATG_M_32_CIS: Attagene CIS-FACTORIAL HepG2 Assay for M32 Transcription Factor (Internal Marker) (AID 2282949).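 Also: background control marker of the multiplexed CIS panel rather than a real target.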 Conditions: HepG2 Attagene cis-factorial M32 reporter, mRNA; actives raise or lower the signal. The procedure, abridged:
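HepG2 human liver cells transiently transfected with cis-promoter-driven multiple reporter transcription units, dosed 24 h. Reporter mRNA quantified by RT-PCR, FAM-labelled primer extension, HpaI digest and capillary electrophoresis; bidirectional fit versus DMSO baseline.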

Experiment [5] in a line: ATG_M_06_CIS: Attagene CIS-FACTORIAL HepG2 Assay for M06 Transcription Factor (Internal Marker) (AID 2282950). Conditions: HepG2 Attagene CIS-FACTORIAL M06 internal marker reporter; actives raise or lower the signal. An outline of the steps: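 Fluorescence-labelled RT-PCR products from cis-promoter reporter units, cut with HpaI and resolved by capillary electrophoresis, give the signal. Cells are human HepG2, dosed for 24 h. Serves as background control, fitted relative to DMSO.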

Experiment [6] has as its target Hypoxia-inducible factor 1-alpha (Homo sapiens) (UniProt Q16665). The experiment is described as follows: ATG_HIF1a_CIS: Attagene CIS-FACTORIAL HepG2 Assay for human Hypoxia Inducible Factor 1 (HIF1A) (AID 2282951). Conditions: HepG2 Attagene cis-factorial HIF1a reporter transcription; actives raise or lower the signal. An outline of the steps: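 Measures endogenous transcription-factor activity through cis-regulated reporter mRNA in HepG2. Cells dosed 24 h; transcripts quantified by RT-PCR with 6-FAM-labelled products separated by capillary electrophoresis; DMSO serves as negative control.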

The target in experiment [7] is Hepatocyte nuclear factor 6 (Homo sapiens) (UniProt Q9UBC0). Kind of experiment: ATG_HNF6_CIS: Attagene CIS-FACTORIAL HepG2 Assay for human Hepatocyte Nuclear Factor 6 (HNF6) (AID 2282952). As to conditions: HepG2 Attagene cis-factorial HNF6 reporter transcription; actives raise or lower the signal. The procedure, abridged:
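Twenty-four-hour chemical treatment of reporter-transfected HepG2 cells precedes RNA isolation, DNase-treated reverse transcription and PCR of reporter sequences. Labelled fragments are sized by capillary electrophoresis and fitted bidirectionally versus DMSO.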

Experiment [8] concerns the target Heat shock factor protein 1 (Homo sapiens) (UniProt Q00613). The experiment is described as follows: ATG_HSE_CIS: Attagene CIS-FACTORIAL HepG2 Assay for human Heat Shock Transcription Factor 1 (HSE) (AID 2282953). Conditions: HepG2 HSE cis-reporter, Attagene RNA transcription; actives raise or lower the signal. The procedure, abridged:
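After a 24 h incubation with test chemical, transfected HepG2 cells were harvested for RNA; reporter transcripts were measured by RT-PCR and capillary electrophoresis. Values reflect gain or loss of signal relative to DMSO.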

Experiment [9] in a line: ATG_MRE_CIS: Attagene CIS-FACTORIAL HepG2 Assay for human Metal Responsive Element (MRE) (AID 2282954). Conditions: HepG2 MRE cis-reporter transcription, Attagene multiplex; actives raise or lower the signal. An outline of the steps:
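Cells were transfected with cis-promoter reporter transcription units, then dosed for 24 h. RNA was reverse-transcribed, amplified, fluorescently labelled and resolved by capillary electrophoresis, and activity was fitted in both directions relative to DMSO.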

Experiment [10] in a line: ATG_PBREM_CIS: Attagene CIS-FACTORIAL HepG2 Assay for human Phenobarbital-responsive Enhancer Module (PBREM) (AID 2282955). Conditions: HepG2 PBREM cis-reporter, Attagene multiplexed transcription; actives raise or lower the signal. An outline of the steps: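 Fluorescence of labelled reporter cDNA fragments, resolved by capillary electrophoresis, gives mRNA induction in transfected HepG2 cells treated for 24 h; DMSO serves as negative control and baseline.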

Experiment [11] concerns the target Paired box protein Pax-6 (Homo sapiens) (UniProt P26367). Kind of experiment: ATG_Pax6_CIS: Attagene CIS-FACTORIAL HepG2 Assay for human Paired Box 6 (PAX6) (AID 2282956). As to conditions: HepG2 CIS-FACTORIAL PAX6 reporter transcription, RNA readout; actives raise or lower the signal. An outline of the steps: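 Fluorescent RT-PCR products separated by capillary electrophoresis report PAX6-linked promoter mRNA in HepG2 cells 24 h post-dose. Curves fitted bidirectionally, DMSO as negative control.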

A short description of experiment [12]: ATG_PXRE_CIS: Attagene CIS-FACTORIAL HepG2 Assay for human Pregnane X Receptor Element (PXRE) (AID 2282957). Conditions: HepG2 Attagene CIS-FACTORIAL PXRE reporter, mRNA; actives raise or lower the signal. An outline of the steps: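 Bidirectional activity, baselined to DMSO, derived from reporter mRNA fluorescence (RT-PCR plus capillary electrophoresis) in HepG2 cells bearing cis-promoter reporter units, 24 h exposure.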

Experiment [13] in a line: ATG_PPRE_CIS: Attagene CIS-FACTORIAL HepG2 Assay for human Peroxisome Proliferator-activated Response Element (PPRE) (AID 2282958). As to conditions: HepG2 PPRE cis-element reporter, Attagene transcription factor profiling; actives raise or lower the signal. An outline of the steps:
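Cells are first transfected transiently with the multiplexed reporter library, then dosed for 24 h. Total RNA is reverse-transcribed, amplified, fluorescently end-labeled and HpaI-cut before capillary electrophoresis; activity is fitted bidirectionally against DMSO controls.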

Experiment [14] is described as follows: ATG_Sox_CIS: Attagene CIS-FACTORIAL HepG2 Assay for human SRY-box transcription factor (SOX) (AID 2282960). As to conditions: HepG2 Attagene cis-factorial SOX reporter, mRNA; actives raise or lower the signal. The procedure, abridged: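 Transient MRTU transfection of HepG2; 24 h compound incubation; TriZol RNA, oligo(dT) RT, PCR, 6-FAM primer extension, HpaI cut, CE. Bidirectional fit, DMSO = baseline.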

In experiment [15] the target is Transcription factor Sp1 (Homo sapiens) (UniProt P08047). Kind of experiment: ATG_Sp1_CIS: Attagene CIS-FACTORIAL HepG2 Assay for human Specificity Protein 1 (Sp1) (AID 2282961). As to conditions: HepG2 Sp1 cis-reporter transcription, actives raise or lower the signal. The procedure, abridged:
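Endogenous Sp1 activity was gauged in human liver HepG2 cells bearing transfected reporter units under a cis-regulating promoter. After 24 h dosing, reporter mRNA was quantified by RT-PCR with capillary electrophoresis, and activity fitted bidirectionally versus DMSO.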

Experiment [16] is described as follows: ATG_SREBP_CIS: Attagene CIS-FACTORIAL HepG2 Assay for human Sterol Regulatory Element Binding (SREBP) (AID 2282962). Conditions: HepG2 Attagene cis-factorial SREBP reporter, mRNA; actives raise or lower the signal. An outline of the steps: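 Endogenous factor activity is measured in HepG2 through multiplexed reporter units under cis-element control. Following a 24 h incubation, reporter transcripts are reverse-transcribed, PCR-amplified and sized by capillary electrophoresis; activity is fitted in both directions relative to DMSO.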

Experiment [17] addresses Signal transducer and activator of transcription 3 (Homo sapiens) (UniProt P40763). Kind of experiment: ATG_STAT3_CIS: Attagene CIS-FACTORIAL HepG2 Assay for human Signal Transducer and Activator of Transcription 3 (STAT3) (AID 2282963). As to conditions: HepG2, Attagene cis-factorial STAT3 reporter transcription; actives raise or lower the signal. The procedure, abridged: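 HepG2, MRTU-transfected, 24 h dosing. RNA → RT → PCR → FAM label → HpaI → CE. Bidirectional fit vs DMSO.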

Experiment [18] is described as follows: ATG_TCF_b_cat_CIS: Attagene CIS-FACTORIAL HepG2 Assay for human T-Cell-Factor with beta-catenin (TCF/b-cat) (AID 2282965). Conditions: HepG2 TCF/beta-catenin cis-reporter transcription, actives raise or lower the signal. The procedure, abridged:
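Using capillary electrophoresis as the read-out, labelled reporter cDNA fragments from transiently transfected HepG2 were sized and quantified. Exposure lasted 24 hours; activity in either direction was referenced to DMSO.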

A short description of experiment [19]: ATG_RORE_CIS: Attagene CIS-FACTORIAL HepG2 Assay for human RAR-related Orphan Receptor Element (RORE) (AID 2282959). Conditions: HepG2 Attagene cis-factorial RORE reporter, mRNA; actives raise or lower the signal. An outline of the steps:
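Cells were HepG2 carrying transfected cis-regulated reporter constructs, dosed for 24 hours. Total RNA was reverse-transcribed and reporter cDNA amplified, fluorescently labeled and sized by capillary electrophoresis. Activity was fitted bidirectionally relative to DMSO.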

A short description of experiment [20]: ATG_TA_CIS: Attagene CIS-FACTORIAL HepG2 Assay for human TA Basal Promoter (AID 2282964). Conditions: HepG2 Attagene CIS-factorial TA basal promoter reporter; actives raise or lower the signal. The procedure, abridged:
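Multiplexed mRNA reporter assay, HepG2, 24 h. Reporter cDNA amplified, 6-FAM primer-extended, HpaI-cut, CE-sized; DMSO = negative control and baseline.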

Activity calls are given as the source filed them. The calls were made as follows: active = hit-call score of the fitted dose curve at least 0.9, where 1 is the maximum; inactive = score below 0.9.

Transcription factor Sp1 (Homo sapiens), sequence (P08047 whole entry, looked up): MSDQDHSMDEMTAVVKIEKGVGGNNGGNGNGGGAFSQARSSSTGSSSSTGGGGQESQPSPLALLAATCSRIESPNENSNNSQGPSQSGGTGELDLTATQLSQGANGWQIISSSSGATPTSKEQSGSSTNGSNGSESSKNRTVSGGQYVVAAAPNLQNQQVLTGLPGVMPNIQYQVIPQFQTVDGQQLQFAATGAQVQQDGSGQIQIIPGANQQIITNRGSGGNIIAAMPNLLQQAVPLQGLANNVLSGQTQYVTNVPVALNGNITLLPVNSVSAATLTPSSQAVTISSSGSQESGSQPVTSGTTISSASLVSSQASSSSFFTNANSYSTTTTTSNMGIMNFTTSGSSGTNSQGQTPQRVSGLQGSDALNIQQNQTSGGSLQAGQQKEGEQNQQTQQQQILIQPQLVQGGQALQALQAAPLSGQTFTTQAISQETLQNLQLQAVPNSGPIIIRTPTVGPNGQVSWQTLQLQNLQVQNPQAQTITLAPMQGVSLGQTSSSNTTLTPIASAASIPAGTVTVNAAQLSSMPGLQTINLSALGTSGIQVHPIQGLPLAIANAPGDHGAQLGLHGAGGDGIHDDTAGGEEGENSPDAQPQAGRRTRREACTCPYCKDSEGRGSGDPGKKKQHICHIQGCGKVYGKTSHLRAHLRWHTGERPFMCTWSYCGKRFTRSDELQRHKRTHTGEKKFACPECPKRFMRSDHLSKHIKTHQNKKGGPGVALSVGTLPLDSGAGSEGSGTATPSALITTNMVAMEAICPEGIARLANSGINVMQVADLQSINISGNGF
Paired box protein Pax-6 (Homo sapiens), sequence (P26367 whole entry, looked up): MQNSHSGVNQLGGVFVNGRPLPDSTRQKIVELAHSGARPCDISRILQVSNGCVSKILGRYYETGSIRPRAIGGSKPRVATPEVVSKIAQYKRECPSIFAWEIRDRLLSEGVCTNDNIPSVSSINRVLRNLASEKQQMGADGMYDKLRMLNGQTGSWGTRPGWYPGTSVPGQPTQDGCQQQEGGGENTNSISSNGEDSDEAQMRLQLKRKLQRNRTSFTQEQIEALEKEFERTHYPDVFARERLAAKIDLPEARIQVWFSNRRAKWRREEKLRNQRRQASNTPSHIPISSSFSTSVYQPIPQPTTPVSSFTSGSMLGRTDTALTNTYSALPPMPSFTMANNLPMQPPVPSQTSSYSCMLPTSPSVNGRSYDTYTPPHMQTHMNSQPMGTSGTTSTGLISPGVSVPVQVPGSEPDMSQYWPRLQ
Bile acid receptor (Homo sapiens), sequence (Q96RI1 whole entry, looked up): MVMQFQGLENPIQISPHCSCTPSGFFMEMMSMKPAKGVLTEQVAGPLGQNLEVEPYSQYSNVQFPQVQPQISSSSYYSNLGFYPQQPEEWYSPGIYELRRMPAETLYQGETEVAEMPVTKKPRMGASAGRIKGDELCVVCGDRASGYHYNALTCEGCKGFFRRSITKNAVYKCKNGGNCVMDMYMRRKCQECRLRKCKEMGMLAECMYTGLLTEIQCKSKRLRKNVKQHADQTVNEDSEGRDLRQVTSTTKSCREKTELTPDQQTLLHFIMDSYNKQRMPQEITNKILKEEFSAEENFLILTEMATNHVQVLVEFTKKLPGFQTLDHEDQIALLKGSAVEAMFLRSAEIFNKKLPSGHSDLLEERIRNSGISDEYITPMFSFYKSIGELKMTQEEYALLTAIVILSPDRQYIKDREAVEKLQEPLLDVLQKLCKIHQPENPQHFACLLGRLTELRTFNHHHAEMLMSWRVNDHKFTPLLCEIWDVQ
Signal transducer and activator of transcription 3 (Homo sapiens), sequence (P40763 whole entry, looked up): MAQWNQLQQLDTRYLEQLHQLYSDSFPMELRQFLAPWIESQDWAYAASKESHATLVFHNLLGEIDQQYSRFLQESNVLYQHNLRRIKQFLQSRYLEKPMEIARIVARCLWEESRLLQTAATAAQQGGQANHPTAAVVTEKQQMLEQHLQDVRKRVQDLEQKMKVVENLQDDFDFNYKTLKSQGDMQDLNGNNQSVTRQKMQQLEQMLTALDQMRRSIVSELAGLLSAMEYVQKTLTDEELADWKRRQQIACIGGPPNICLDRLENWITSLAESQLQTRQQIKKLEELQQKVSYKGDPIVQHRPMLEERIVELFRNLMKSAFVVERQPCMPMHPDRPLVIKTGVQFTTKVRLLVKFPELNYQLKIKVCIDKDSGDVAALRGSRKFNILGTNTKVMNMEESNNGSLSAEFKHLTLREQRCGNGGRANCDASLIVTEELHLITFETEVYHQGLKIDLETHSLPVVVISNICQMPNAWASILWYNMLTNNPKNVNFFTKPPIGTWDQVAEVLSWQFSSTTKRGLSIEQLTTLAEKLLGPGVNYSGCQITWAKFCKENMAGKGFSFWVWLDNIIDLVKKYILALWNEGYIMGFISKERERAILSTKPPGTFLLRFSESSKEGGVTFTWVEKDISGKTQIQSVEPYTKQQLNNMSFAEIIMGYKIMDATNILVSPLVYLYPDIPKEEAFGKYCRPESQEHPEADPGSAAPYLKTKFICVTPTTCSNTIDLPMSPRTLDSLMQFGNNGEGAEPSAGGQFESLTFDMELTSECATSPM
Hepatocyte nuclear factor 6 (Homo sapiens), sequence (Q9UBC0 whole entry, looked up, the tested form may be a part): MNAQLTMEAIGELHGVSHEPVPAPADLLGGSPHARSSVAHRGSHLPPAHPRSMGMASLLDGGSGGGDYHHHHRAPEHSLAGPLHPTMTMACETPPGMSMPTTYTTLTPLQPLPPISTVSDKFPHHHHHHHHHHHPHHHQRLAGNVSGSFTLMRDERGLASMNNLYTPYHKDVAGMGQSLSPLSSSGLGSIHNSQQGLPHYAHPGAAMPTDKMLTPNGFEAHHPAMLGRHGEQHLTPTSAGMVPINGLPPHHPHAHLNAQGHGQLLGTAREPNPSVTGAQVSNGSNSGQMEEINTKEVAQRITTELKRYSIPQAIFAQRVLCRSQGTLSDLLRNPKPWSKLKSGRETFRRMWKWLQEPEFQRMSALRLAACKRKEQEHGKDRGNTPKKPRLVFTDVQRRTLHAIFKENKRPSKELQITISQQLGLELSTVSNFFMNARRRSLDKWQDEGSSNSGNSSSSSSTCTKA
Heat shock factor protein 1 (Homo sapiens), sequence (Q00613 whole entry, looked up): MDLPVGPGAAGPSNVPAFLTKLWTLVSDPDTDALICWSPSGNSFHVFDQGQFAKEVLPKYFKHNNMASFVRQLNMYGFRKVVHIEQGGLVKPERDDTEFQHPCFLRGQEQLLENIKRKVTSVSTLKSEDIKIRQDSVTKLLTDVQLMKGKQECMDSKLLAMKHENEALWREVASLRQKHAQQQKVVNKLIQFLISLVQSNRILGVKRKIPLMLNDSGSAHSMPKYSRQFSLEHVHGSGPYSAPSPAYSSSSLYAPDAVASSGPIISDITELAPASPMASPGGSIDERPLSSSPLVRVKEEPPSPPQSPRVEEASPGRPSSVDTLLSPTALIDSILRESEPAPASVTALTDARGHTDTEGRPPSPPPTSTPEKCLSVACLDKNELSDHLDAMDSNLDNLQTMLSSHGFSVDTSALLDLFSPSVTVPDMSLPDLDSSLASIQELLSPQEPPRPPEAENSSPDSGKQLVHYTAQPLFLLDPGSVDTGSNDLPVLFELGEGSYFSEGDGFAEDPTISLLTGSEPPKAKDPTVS
Hypoxia-inducible factor 1-alpha (Homo sapiens), sequence (Q16665 whole entry, looked up): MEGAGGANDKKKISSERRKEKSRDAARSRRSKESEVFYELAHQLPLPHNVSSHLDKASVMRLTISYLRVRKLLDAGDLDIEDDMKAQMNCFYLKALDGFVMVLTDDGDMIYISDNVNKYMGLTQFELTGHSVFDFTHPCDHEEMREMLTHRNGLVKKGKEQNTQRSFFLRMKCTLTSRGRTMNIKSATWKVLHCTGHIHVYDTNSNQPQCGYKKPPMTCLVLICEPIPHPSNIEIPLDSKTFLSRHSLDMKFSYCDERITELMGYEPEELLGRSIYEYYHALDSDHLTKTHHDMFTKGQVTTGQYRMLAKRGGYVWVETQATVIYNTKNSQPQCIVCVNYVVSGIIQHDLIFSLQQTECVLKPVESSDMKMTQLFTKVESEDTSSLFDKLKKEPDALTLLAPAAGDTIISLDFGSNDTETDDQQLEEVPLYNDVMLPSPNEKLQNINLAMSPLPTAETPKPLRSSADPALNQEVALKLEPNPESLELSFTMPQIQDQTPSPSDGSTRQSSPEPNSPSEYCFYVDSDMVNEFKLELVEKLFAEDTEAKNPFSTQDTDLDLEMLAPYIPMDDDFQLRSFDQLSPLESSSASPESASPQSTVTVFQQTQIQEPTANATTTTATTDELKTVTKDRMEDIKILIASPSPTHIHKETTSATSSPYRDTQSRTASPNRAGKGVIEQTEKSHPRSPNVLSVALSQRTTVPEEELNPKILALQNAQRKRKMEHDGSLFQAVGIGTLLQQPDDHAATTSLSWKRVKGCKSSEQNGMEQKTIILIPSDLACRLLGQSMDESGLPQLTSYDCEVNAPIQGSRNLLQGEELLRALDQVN

For `COCC(C)OCC(C)OCC(C)O` (centres undefined), the compound was classed as inactive in [1], in experiment [2], in experiment [3], in experiment [4], in [5] and in experiment [6]. In addition, the outcome in experiment [7], in [8], in [9], in experiment [10], in experiment [11] and in experiment [12] was inactive. Also, the result in [13], in experiment [14], in experiment [15], in [16], in experiment [17] and in experiment [18] was inactive.

Turning to `CCOC(=O)O[C@H](C)OC(=O)c1ccc2c(c1)cc(C(=O)NC1CCN(C(C)C)CC1)n2Cc1cc(-c2ccc(Cl)s2)on1`, the result in experiment [1], in experiment [2], in experiment [3], in experiment [4], in experiment [5] and in experiment [7] was inactive. The compound was classed as inactive in [8], in experiment [10], in experiment [11], in [12], in [13] and in [14]. In addition, the call in [17] and in experiment [18] was inactive. For the same compound, the AC50 in [9] was 51.1 µM (active); in experiment [15] it was 60 µM (active); in experiment [16] it was 33 µM (active).

For the compound `COc1cccc([C@H](O)C2CCN(CCc3ccc(F)cc3)CC2)c1OC`, the result in experiment [1], in experiment [2], in experiment [3], in experiment [4], in experiment [5] and in [7] was inactive. Further, the call in experiment [8], in [9], in experiment [11], in experiment [13], in experiment [19] and in experiment [14] was inactive. Moreover, the result in experiment [15], in [16], in [17] and in experiment [20] was inactive. The results for the concentration at half-maximal activity (AC50) in experiment [6], in experiment [12] and in experiment [18] were 27.4 µM (active), 25.8 µM (active) and 100 µM (active), respectively.
